# Like-named read-outs stand apart in the source and are kept apart here.
# How the values were obtained:
# FLT4 = settings: read-out: apparent Kd, n = 1
# IRAK4 = settings: read-out: apparent Kd, n = 1
# [1] = compound concentrations:100 nM and 1000 nM (sheet 'Lestaurtinib' of Supplementary Table 1),run:Lestaurtinib_02364_R3,Plate:MR002
# [2] = compound concentrations:100 nM and 1000 nM (sheet 'Lestaurtinib' of Supplementary Table 1),run:Lestaurtinib_02381_R1,Plate:MR004
# [3] = compound concentrations:100 nM and 1000 nM (sheet 'Lestaurtinib' of Supplementary Table 1),run:Lestaurtinib_02381_R2,Plate:MR004
# [4] = compound concentrations:100 nM and 1000 nM (sheet 'Lestaurtinib' of Supplementary Table 1),run:Lestaurtinib_02407_R2,Plate:MR005
# [5] = compound concentrations:100 nM and 1000 nM (sheet 'Lestaurtinib' of Supplementary Table 1),run:Lestaurtinib_02422_R1,Plate:MR006
# [6] = compound concentrations:100 nM and 1000 nM (sheet 'Lestaurtinib' of Supplementary Table 1),run:Lestaurtinib_02437_R2,Plate:MR007
# [7] = compound concentrations:100 nM and 1000 nM (sheet 'Lestaurtinib' of Supplementary Table 1),run:Lestaurtinib_02438_R1,Plate:MR008
substance,measurement,setting,value
Lestaurtinib,potency estimated from few doses,FLT4; [1],199 nM
same,potency estimated from few doses,"FLT4; compound concentrations:100 nM and 1000 nM (sheet 'Lestaurtinib' of Supplementary Table 1),run:Lestaurtinib_02367_R2,Plate:MR003",462 nM
same,potency estimated from few doses,"FLT4; compound concentrations:100 nM and 1000 nM (sheet 'Lestaurtinib' of Supplementary Table 1),run:Lestaurtinib_02367_R3,Plate:MR003",74.5 nM
same,potency estimated from few doses,FLT4; [2],202 nM
same,potency estimated from few doses,FLT4; [3],158 nM
same,potency estimated from few doses,FLT4; [4],157 nM
same,potency estimated from few doses,FLT4; [5],289 nM
same,potency estimated from few doses,"FLT4; compound concentrations:100 nM and 1000 nM (sheet 'Lestaurtinib' of Supplementary Table 1),run:Lestaurtinib_02422_R2,Plate:MR006",26 nM
same,potency estimated from few doses,"FLT4; compound concentrations:100 nM and 1000 nM (sheet 'Lestaurtinib' of Supplementary Table 1),run:Lestaurtinib_02437_R1,Plate:MR007",520 nM
same,potency estimated from few doses,FLT4; [6],1240 nM
same,potency estimated from few doses,FLT4; [7],25.6 nM
same,potency estimated from few doses,"FLT4; compound concentrations:100 nM and 1000 nM (sheet 'Lestaurtinib' of Supplementary Table 1),run:Lestaurtinib_02443_R3,Plate:MR009",154 nM
same,potency estimated from few doses,"FLT4; compound concentrations:100 nM and 1000 nM (sheet 'Lestaurtinib' of Supplementary Table 1),run:Lestaurtinib_02473_R1,Plate:MR010",310 nM
same,potency estimated from few doses,"FLT4; compound concentrations:100 nM and 1000 nM (sheet 'Lestaurtinib' of Supplementary Table 1),run:Lestaurtinib_02473_R2,Plate:MR010",316 nM
same,potency estimated from few doses,"FLT4; compound concentrations:100 nM and 1000 nM (sheet 'Lestaurtinib' of Supplementary Table 1),run:Lestaurtinib_02482_R3,Plate:MR011",229 nM
same,potency estimated from few doses,"FLT4; compound concentrations:100 nM and 1000 nM (sheet 'Lestaurtinib' of Supplementary Table 1),run:Lestaurtinib_02487_R2,Plate:MR012",131 nM
same,potency estimated from few doses,"FLT4; compound concentrations:100 nM and 1000 nM (sheet 'Lestaurtinib' of Supplementary Table 1),run:Lestaurtinib_02566_R1,Plate:MR014",1590 nM
same,potency estimated from few doses,"FLT4; compound concentrations:100 nM and 1000 nM (sheet 'Lestaurtinib' of Supplementary Table 1),run:Lestaurtinib_02566_R2,Plate:MR014",90.7 nM
same,potency estimated from few doses,"FLT4; compound concentrations:100 nM and 1000 nM (sheet 'Lestaurtinib' of Supplementary Table 1),run:Lestaurtinib_02566_R3,Plate:MR014",77.7 nM
same,potency estimated from few doses,"FLT4; compound concentrations:100 nM and 1000 nM (sheet 'Lestaurtinib' of Supplementary Table 1),run:Lestaurtinib_02577_R2,Plate:MR016",225 nM
same,potency estimated from few doses,"FLT4; compound concentrations:100 nM and 1000 nM (sheet 'Lestaurtinib' of Supplementary Table 1),run:Lestaurtinib_02577_R3,Plate:MR016",160 nM
same,potency estimated from few doses,"FLT4; compound concentrations:100 nM and 1000 nM (sheet 'Lestaurtinib' of Supplementary Table 1),run:Lestaurtinib_02584_R1,Plate:MR017",396 nM
same,potency estimated from few doses,"FLT4; compound concentrations:100 nM and 1000 nM (sheet 'Lestaurtinib' of Supplementary Table 1),run:Lestaurtinib_02584_R2,Plate:MR017",124 nM
same,potency estimated from few doses,"FLT4; compound concentrations:100 nM and 1000 nM (sheet 'Lestaurtinib' of Supplementary Table 1),run:Lestaurtinib_02584_R3,Plate:MR017",434 nM
same,potency estimated from few doses,"FLT4; compound concentrations:100 nM and 1000 nM (sheet 'Lestaurtinib' of Supplementary Table 1),run:Lestaurtinib_02601_R1,Plate:MR018",286 nM
same,potency estimated from few doses,"FLT4; compound concentrations:100 nM and 1000 nM (sheet 'Lestaurtinib' of Supplementary Table 1),run:Lestaurtinib_02601_R2,Plate:MR018",202 nM
same,potency estimated from few doses,"FLT4; compound concentrations:100 nM and 1000 nM (sheet 'Lestaurtinib' of Supplementary Table 1),run:Lestaurtinib_02601_R3,Plate:MR018",86 nM
same,potency estimated from few doses,"FLT4; compound concentrations:100 nM and 1000 nM (sheet 'Lestaurtinib' of Supplementary Table 1),run:Lestaurtinib_02606_R3,Plate:MR019",231 nM
same,potency estimated from few doses,"FLT4; compound concentrations:100 nM and 1000 nM (sheet 'Lestaurtinib' of Supplementary Table 1),run:Lestaurtinib_02624_R1,Plate:MR020",358 nM
same,potency estimated from few doses,"FLT4; compound concentrations:100 nM and 1000 nM (sheet 'Lestaurtinib' of Supplementary Table 1),run:Lestaurtinib_02624_R2,Plate:MR020",135 nM
same,potency estimated from few doses,"FLT4; compound concentrations:100 nM and 1000 nM (sheet 'Lestaurtinib' of Supplementary Table 1),run:Lestaurtinib_02624_R3,Plate:MR020",359 nM
same,potency estimated from few doses,"FLT4; compound concentrations:100 nM and 1000 nM (sheet 'Lestaurtinib' of Supplementary Table 1),run:Lestaurtinib_02724_R2,Plate:MR021",319 nM
same,potency estimated from few doses,"FLT4; compound concentrations:100 nM and 1000 nM (sheet 'Lestaurtinib' of Supplementary Table 1),run:Lestaurtinib_02741_R2,Plate:MR023",701 nM
same,potency estimated from few doses,"FLT4; compound concentrations:100 nM and 1000 nM (sheet 'Lestaurtinib' of Supplementary Table 1),run:Lestaurtinib_02748_R1,Plate:MR024",330 nM
same,potency estimated from few doses,"FLT4; compound concentrations:100 nM and 1000 nM (sheet 'Lestaurtinib' of Supplementary Table 1),run:Lestaurtinib_02748_R2,Plate:MR024",521 nM
same,potency estimated from few doses,"FLT4; compound concentrations:100 nM and 1000 nM (sheet 'Lestaurtinib' of Supplementary Table 1),run:Lestaurtinib_02748_R3,Plate:MR024",161 nM
same,potency estimated from few doses,"FLT4; compound concentrations:100 nM and 1000 nM (sheet 'Lestaurtinib' of Supplementary Table 1),run:Lestaurtinib_02752_R1,Plate:MR025",310 nM
same,potency estimated from few doses,"FLT4; compound concentrations:100 nM and 1000 nM (sheet 'Lestaurtinib' of Supplementary Table 1),run:Lestaurtinib_02752_R3,Plate:MR025",254 nM
same,potency estimated from few doses,"FLT4; compound concentrations:100 nM and 1000 nM (sheet 'Lestaurtinib' of Supplementary Table 1),run:Lestaurtinib_02765_R2,Plate:MR026",162 nM
same,potency estimated from few doses,"FLT4; compound concentrations:100 nM and 1000 nM (sheet 'Lestaurtinib' of Supplementary Table 1),run:Lestaurtinib_02765_R3,Plate:MR026",400 nM
same,potency estimated from few doses,"FLT4; compound concentrations:100 nM and 1000 nM (sheet 'Lestaurtinib' of Supplementary Table 1),run:Lestaurtinib_02766_R1,Plate:MR027",350 nM
same,potency estimated from few doses,"FLT4; compound concentrations:100 nM and 1000 nM (sheet 'Lestaurtinib' of Supplementary Table 1),run:Lestaurtinib_02766_R3,Plate:MR027",237 nM
same,potency estimated from few doses,"FLT4; compound concentrations:100 nM and 1000 nM (sheet 'Lestaurtinib' of Supplementary Table 1),run:Lestaurtinib_02768_R1,Plate:MR028",180 nM
same,potency estimated from few doses,"FLT4; compound concentrations:100 nM and 1000 nM (sheet 'Lestaurtinib' of Supplementary Table 1),run:Lestaurtinib_02768_R2,Plate:MR028",389 nM
same,potency estimated from few doses,"FLT4; compound concentrations:100 nM and 1000 nM (sheet 'Lestaurtinib' of Supplementary Table 1),run:Lestaurtinib_02768_R3,Plate:MR028",493 nM
same,potency estimated from few doses,"FLT4; compound concentrations:100 nM and 1000 nM (sheet 'Lestaurtinib' of Supplementary Table 1),run:Lestaurtinib_02795_R1,Plate:MR022",391 nM
same,potency estimated from few doses,"FLT4; compound concentrations:100 nM and 1000 nM (sheet 'Lestaurtinib' of Supplementary Table 1),run:Lestaurtinib_02795_R2,Plate:MR022",229 nM
same,potency estimated from few doses,"FLT4; compound concentrations:100 nM and 1000 nM (sheet 'Lestaurtinib' of Supplementary Table 1),run:Lestaurtinib_02795_R3,Plate:MR022",297 nM
same,potency estimated from few doses,"FLT4; compound concentrations:100 nM and 1000 nM (sheet 'Lestaurtinib' of Supplementary Table 1),run:Lestaurtinib_02802_R1,Plate:MR029",183 nM
same,potency estimated from few doses,"FLT4; compound concentrations:100 nM and 1000 nM (sheet 'Lestaurtinib' of Supplementary Table 1),run:Lestaurtinib_02896_R1,Plate:MR030",159 nM
same,potency estimated from few doses,"FLT4; compound concentrations:100 nM and 1000 nM (sheet 'Lestaurtinib' of Supplementary Table 1),run:Lestaurtinib_02896_R2,Plate:MR030",151 nM
same,potency estimated from few doses,"FLT4; compound concentrations:100 nM and 1000 nM (sheet 'Lestaurtinib' of Supplementary Table 1),run:Lestaurtinib_02896_R3,Plate:MR030",372 nM
same,potency estimated from few doses,"FLT4; compound concentrations:100 nM and 1000 nM (sheet 'Lestaurtinib' of Supplementary Table 1),run:Lestaurtinib_03172_R3,Plate:MR031",131 nM
same,potency estimated from few doses,"FLT4; compound concentrations:100 nM and 1000 nM (sheet 'Lestaurtinib' of Supplementary Table 1),run:Lestaurtinib_03252_R1,Plate:MR032",229 nM
same,potency estimated from few doses,"FLT4; compound concentrations:100 nM and 1000 nM (sheet 'Lestaurtinib' of Supplementary Table 1),run:Lestaurtinib_03252_R2,Plate:MR032",76.2 nM
same,potency estimated from few doses,"FLT4; compound concentrations:100 nM and 1000 nM (sheet 'Lestaurtinib' of Supplementary Table 1),run:Lestaurtinib_03260_R1,Plate:MR033",162 nM
same,potency estimated from few doses,"FLT4; compound concentrations:100 nM and 1000 nM (sheet 'Lestaurtinib' of Supplementary Table 1),run:Lestaurtinib_03260_R3,Plate:MR033",388 nM
same,potency estimated from few doses,"IRAK4; compound concentrations:100 nM and 1000 nM (sheet 'Lestaurtinib' of Supplementary Table 1),run:Lestaurtinib_02339_R2,Plate:MR001",146 nM
same,potency estimated from few doses,"IRAK4; compound concentrations:100 nM and 1000 nM (sheet 'Lestaurtinib' of Supplementary Table 1),run:Lestaurtinib_02339_R3,Plate:MR001",62 nM
same,potency estimated from few doses,"IRAK4; compound concentrations:100 nM and 1000 nM (sheet 'Lestaurtinib' of Supplementary Table 1),run:Lestaurtinib_02364_R1,Plate:MR002",77.8 nM
same,potency estimated from few doses,IRAK4; [1],95 nM
same,potency estimated from few doses,IRAK4; [2],93.9 nM
same,potency estimated from few doses,IRAK4; [3],76.7 nM
same,potency estimated from few doses,"IRAK4; compound concentrations:100 nM and 1000 nM (sheet 'Lestaurtinib' of Supplementary Table 1),run:Lestaurtinib_02381_R3,Plate:MR004",65.8 nM
same,potency estimated from few doses,"IRAK4; compound concentrations:100 nM and 1000 nM (sheet 'Lestaurtinib' of Supplementary Table 1),run:Lestaurtinib_02407_R1,Plate:MR005",69.8 nM
same,potency estimated from few doses,IRAK4; [4],55.3 nM
same,potency estimated from few doses,"IRAK4; compound concentrations:100 nM and 1000 nM (sheet 'Lestaurtinib' of Supplementary Table 1),run:Lestaurtinib_02407_R3,Plate:MR005",85.3 nM
same,potency estimated from few doses,IRAK4; [5],136 nM
same,potency estimated from few doses,"IRAK4; compound concentrations:100 nM and 1000 nM (sheet 'Lestaurtinib' of Supplementary Table 1),run:Lestaurtinib_02422_R3,Plate:MR006",131 nM
same,potency estimated from few doses,IRAK4; [6],140 nM
same,potency estimated from few doses,IRAK4; [7],79.9 nM
same,potency estimated from few doses,"IRAK4; compound concentrations:100 nM and 1000 nM (sheet 'Lestaurtinib' of Supplementary Table 1),run:Lestaurtinib_02443_R1,Plate:MR009",113 nM

# — PMC11062922 (Nature Chemical Biology, 2023)
